Results published in PubChem BioAssay (NCI).
This is part of a sample that, as a whole, favours compounds with a hit. Of some 83,000 tested, about 20% had one in any assay.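 Assay: single dose, 48 h. Readout: percent growth (0 = no net growth; negative = cell death). Active: <10.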 A number with no mark means an inactive call. Active and inactive are the calls of the source.

tested on: HS 578T breast; test: NCI-60 one-dose screen, 48 h (100 = growth as untreated, 0 = no growth, -100 = all killed); details: 10 µM unless noted

SMILES | growth
COC(=O)c1c(C)nc(C)c2c1C(=O)C=C(NCc1ccccc1)C2=O | 116%
COc1ccc2[nH]cc(-c3nonc3-c3c[nH]c4ccc(Br)cc34)c2c1 | 55.1%
C=C(C)[C@@H]1CC[C@]2(COC3CCCCO3)CC[C@]3(C)[C@H](CC[C@@H]4[C@@]5(C)C=C(C=O)C(=O)C(C)(C)[C@@H]5CC[C@]43C)[C@@H]12 (stereo not given in full) | -24.3% (active)
CCOc1ncc([N+](=O)[O-])c(OCC)n1 | 121%
c1ccc(-c2c(-c3ccccc3)[n+](Cc3ccc4ccccc4c3)cn2Cc2ccc3ccccc3c2)cc1 | -27.8% (active)
Cn1cc(-c2csc(-c3cn(CCCN4CCOCC4)c4ccc(F)cc34)n2)c2cccnc21 | 46.6%
Cc1cn(C)cn1 | 138%
COC(=O)c1sccc1-c1cc(O)c(C(=O)Nc2ccccc2)s1 | 103%
CCCCCc1ccc(S(=O)(=O)Nc2ccc3nc(N)oc3c2)cc1 | 73.9%
COc1ccc2c(O)c(/C=C3\N=Nc4ncccc43)oc2c1C[C@@H]1CCNC[C@H]1F | -1.31% (active)
CCN(CC)CCCC(Cc1ccccc1)Nc1c2ccc(Cl)cc2nc2ccc(OC)cc12 (stereo not given) | 52.2%
CNCC[C@H](Oc1cccc2ccccc12)c1cccs1 | 67.5%
CCOC(=O)c1cnn(CC(C)O)c1NC(=O)NCc1cccc(F)c1 (stereo not given) | 103%
N#Cc1ccc(/C=C/c2cn(-c3ccccc3)nc2-c2cccc([N+](=O)[O-])c2)cc1 | 76.2%
O=C(/C=C/c1ccco1)Nc1ncc(Cc2cc(Cl)ccc2Cl)s1 | 8.67% (active)
CCOC(=O)c1nnn(Cc2cc(=O)oc3ccc(O)cc23)c1C | 93.5%
CC1(C)CC[C@]23CC[C@]4(C)[C@H](CC[C@@H]5[C@@]6(C)C/C(=C/O)C(=O)C(C)(C)[C@@H]6CC[C@]54C)[C@H]2[C@H]1OC3 | 111%
COC(=O)c1nc(-c2ccccc2)oc1S(=O)(=O)N1CCCC(C)C1 (stereo not given) | 104%
Cc1ccc2c(/C=C/C(=O)c3cc(CN4CCOCC4)c(O)c4nc(C)ccc34)cc(CN3CCOCC3)c(O)c2n1 | 29.6%
CCN1C(=O)N(CC)C2C1NN=c1s/c(=C\c3ccc(OC)cc3)c(=O)n12 (stereo not given) | 21.6%

SMILES | growth
COc1ccc(C/C(C)=C(\c2ccc(Cl)cc2)c2ccc(OCCN3CCCC3)cc2)cc1 | 70.4%
CCN(CC)CCOc1ccc(Nc2ncc3cc(-c4c(Cl)cccc4Cl)c(=O)n(CCOC)c3n2)cc1 | 8.49% (active)
O=C(O)c1cn(C2CC2)c2cc(N3CCN(C(=O)N4CCOCC4)CC3)c(F)cc2c1=O | 119%
Clc1ccc(-c2nc(C(Cl)Cl)nc3cc(-c4ccccc4)nn23)cc1 | -4.46% (active)
c1cc(OCCN2CCCCCC2)ccc1CNc1ccc2nc(CCC3CCCCC3)[nH]c2c1 | 65.2%
CN(C)CCCC1(c2ccc(F)cc2)OCc2cc(-c3csc4ccccc34)ccc21 (stereo not given) | 19.3%
C(=C(\C1=NCCN1)n1ccc2ccccc21)/c1ccccc1 | 88.6%
COc1ccc(C/C(C)=C(\c2ccc(Cl)cc2)c2ccc(OCCCN(C)C)cc2)cc1 | 75.6%
Cc1ccc(S(=O)(=O)c2nc(-c3ccccc3)oc2SCC(N)=O)cc1 | 101%
CCCCn1c(NC(C)=O)c(S(=O)(=O)c2ccccc2)c2nc3ccccc3nc21 | 95.9%
Cc1ccc(Cc2cnc(NC(=O)/C=C/c3ccc(C)o3)s2)cc1 | 30.7%
CCN(CC)CCOc1ccc(C(=O)/C=C\c2ccc(Cl)cc2Cl)cc1 | 66.2%
O=C(/C=C/C12c3ccccc3C(c3ccccc31)C1C(=O)NC(=O)C12)c1ccco1 (stereo not given) | 31.4%
CCOC(=O)C1=C(CC(O)c2ccc(OC)cc2OC)NC(=O)NC1c1ccccc1 (stereo not given) | 117%
COc1ccc2c(c1)CC[C@@H]1[C@@H]2CC[C@]2(C)c3c(cc(C#N)c4c3sc3ccccc34)C[C@@H]12 | 94.6%
COc1ccc(-c2cn(Cc3cc4ccccc4s3)nn2)cc1OCCN1CCCCC1 | 51.3%
Cc1ncc(C(=O)Nc2ccc(CN3CCN(C)CC3)c(C(F)(F)F)c2)cc1C#Cc1cnc(N)c2ccc(C#N)cc12 | -8.89% (active)
Cc1sc2nc(NCCN)[nH]c(=O)c2c1C | 88.7%
C#CCOc1cccc(Nc2ncnc3cc(NC(=O)CCl)ccc23)c1 | -1.12% (active)
COc1cc(-c2ccc(-c3ccc(C(=N)N)cc3)s2)cc(OC)c1OC | 34.7%

tested on: NCI/ADR-RES ovarian; test: as above; details: 10 µM unless noted

SMILES | growth
COC(=O)c1c(C)nc(C)c2c1C(=O)C=C(NCc1ccccc1)C2=O | 81.7%
COc1ccc2[nH]cc(-c3nonc3-c3c[nH]c4ccc(Br)cc34)c2c1 | 39.9%
C=C(C)[C@@H]1CC[C@]2(COC3CCCCO3)CC[C@]3(C)[C@H](CC[C@@H]4[C@@]5(C)C=C(C=O)C(=O)C(C)(C)[C@@H]5CC[C@]43C)[C@@H]12 (stereo not given in full) | 1.89% (active)
CCOc1ncc([N+](=O)[O-])c(OCC)n1 | 99.5%
c1ccc(-c2c(-c3ccccc3)[n+](Cc3ccc4ccccc4c3)cn2Cc2ccc3ccccc3c2)cc1 | 70.5%
Cn1cc(-c2csc(-c3cn(CCCN4CCOCC4)c4ccc(F)cc34)n2)c2cccnc21 | 53.8%
Cc1cn(C)cn1 | 109%
COC(=O)c1sccc1-c1cc(O)c(C(=O)Nc2ccccc2)s1 | 93.2%
CCCCCc1ccc(S(=O)(=O)Nc2ccc3nc(N)oc3c2)cc1 | 53%
COc1ccc2c(O)c(/C=C3\N=Nc4ncccc43)oc2c1C[C@@H]1CCNC[C@H]1F | 1.39% (active)
CCN(CC)CCCC(Cc1ccccc1)Nc1c2ccc(Cl)cc2nc2ccc(OC)cc12 (stereo not given) | 45%
CNCC[C@H](Oc1cccc2ccccc12)c1cccs1 | 83.4%
CCOC(=O)c1cnn(CC(C)O)c1NC(=O)NCc1cccc(F)c1 (stereo not given) | 96.9%
N#Cc1ccc(/C=C/c2cn(-c3ccccc3)nc2-c2cccc([N+](=O)[O-])c2)cc1 | 62.8%
O=C(/C=C/c1ccco1)Nc1ncc(Cc2cc(Cl)ccc2Cl)s1 | -0.63% (active)
CCOC(=O)c1nnn(Cc2cc(=O)oc3ccc(O)cc23)c1C | 108%
CC1(C)CC[C@]23CC[C@]4(C)[C@H](CC[C@@H]5[C@@]6(C)C/C(=C/O)C(=O)C(C)(C)[C@@H]6CC[C@]54C)[C@H]2[C@H]1OC3 | 104%
COC(=O)c1nc(-c2ccccc2)oc1S(=O)(=O)N1CCCC(C)C1 (stereo not given) | 100%
Cc1ccc2c(/C=C/C(=O)c3cc(CN4CCOCC4)c(O)c4nc(C)ccc34)cc(CN3CCOCC3)c(O)c2n1 | 8.34% (active)
CCN1C(=O)N(CC)C2C1NN=c1s/c(=C\c3ccc(OC)cc3)c(=O)n12 (stereo not given) | 0.931% (active)

SMILES | growth
COc1ccc(C/C(C)=C(\c2ccc(Cl)cc2)c2ccc(OCCN3CCCC3)cc2)cc1 | 87.8%
CCN(CC)CCOc1ccc(Nc2ncc3cc(-c4c(Cl)cccc4Cl)c(=O)n(CCOC)c3n2)cc1 | 6.66% (active)
O=C(O)c1cn(C2CC2)c2cc(N3CCN(C(=O)N4CCOCC4)CC3)c(F)cc2c1=O | 105%
Clc1ccc(-c2nc(C(Cl)Cl)nc3cc(-c4ccccc4)nn23)cc1 | 19.7%
c1cc(OCCN2CCCCCC2)ccc1CNc1ccc2nc(CCC3CCCCC3)[nH]c2c1 | 66.9%
CN(C)CCCC1(c2ccc(F)cc2)OCc2cc(-c3csc4ccccc34)ccc21 (stereo not given) | 37.9%
C(=C(\C1=NCCN1)n1ccc2ccccc21)/c1ccccc1 | 97.6%
COc1ccc(C/C(C)=C(\c2ccc(Cl)cc2)c2ccc(OCCCN(C)C)cc2)cc1 | 88.7%
Cc1ccc(S(=O)(=O)c2nc(-c3ccccc3)oc2SCC(N)=O)cc1 | 99.5%
CCCCn1c(NC(C)=O)c(S(=O)(=O)c2ccccc2)c2nc3ccccc3nc21 | 97.7%
Cc1ccc(Cc2cnc(NC(=O)/C=C/c3ccc(C)o3)s2)cc1 | 33.9%
CCN(CC)CCOc1ccc(C(=O)/C=C\c2ccc(Cl)cc2Cl)cc1 | 49.9%
O=C(/C=C/C12c3ccccc3C(c3ccccc31)C1C(=O)NC(=O)C12)c1ccco1 (stereo not given) | 42.3%
CCOC(=O)C1=C(CC(O)c2ccc(OC)cc2OC)NC(=O)NC1c1ccccc1 (stereo not given) | 107%
COc1ccc2c(c1)CC[C@@H]1[C@@H]2CC[C@]2(C)c3c(cc(C#N)c4c3sc3ccccc34)C[C@@H]12 | 101%
COc1ccc(-c2cn(Cc3cc4ccccc4s3)nn2)cc1OCCN1CCCCC1 | 75.4%
Cc1ncc(C(=O)Nc2ccc(CN3CCN(C)CC3)c(C(F)(F)F)c2)cc1C#Cc1cnc(N)c2ccc(C#N)cc12 | 39%
Cc1sc2nc(NCCN)[nH]c(=O)c2c1C | 94.8%
C#CCOc1cccc(Nc2ncnc3cc(NC(=O)CCl)ccc23)c1 | -21.9% (active)
COc1cc(-c2ccc(-c3ccc(C(=N)N)cc3)s2)cc(OC)c1OC | 95.4%
